# From PubChem BioAssay
# This is a sample that favours compounds with a hit; in the whole collection about 2.8% have one here.
# Shn3 3UTR inh – reduction of Shn3 3'UTR firefly luciferase signal, primary screen, Schnurri-3 inhibitor project, cell-based, Clone20 osteoblasts, set 2; Clone20 osteoblast Shn3 3'UTR firefly luciferase, 24 h; inhibition, % at 12.5 µM; 360,000 tested, 0.52% active;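 active means mean inhibition of at least 75% with every replicate also reaching 75%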;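 further: 0% = median of neutral control wells and 100% = pilot-screen positive control compound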
# KKLEB tox – cytotoxicity in KKLEB CF airway cells, primary screen, cytotoxicity control for CF NF-kB inhibitor project, cell-based, uHTS, fluorescence assay plates; KKLEB CF airway cells viability, ATPlite luminescence, overnight; stronger effect = lower value; cells stimulated with P. aeruginosa culture filtrate; activity change (cytotoxicity), % at 5 µM; 360,000 tested, 0.36% active;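 active means corrected activity change at or below -50% at 5 µM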
# HIF-2a inh – HIF-2a reporter inhibitors, primary screen, luminescence, 786-0 RCC cells | 786-0 RCC cells HIF-2a reporter, luciferase luminescence, overnight | inhibition, % at 18.8 µM | 360,000 tested, 0.72% active | AID 624352, 2012;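 active means inhibition of the luminescence signal of 40% or more relative to plate controls, in a single-dose primary screen at 18.75 µM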
# TRPM1 prom inh – inhibitors of MITF-dependent TRPM1 promoter reporter, primary screen, cell-based, SK-MEL-5, single point, luciferase; SK-MEL-5 TRPM1 promoter luciferase, 24 h; inhibition, % at 12.5 µM; 330,000 tested, 0.83% active; AID 488899, 2010;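 active means mean inhibition across replicates of 60% or more, whatever share of single replicates reaches that level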
# CF NFkB inh – inhibitors of PAF-induced NF-kB signaling, primary screen, cell-based, GFP fluorescence, uHTS; KKLEB NF-kB-GFP reporter, GFP fluorescence overnight; inhibition, % at 5 µM; 360,000 tested, 0.86% active;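 active means at least 50% inhibition at 5 µM, scaled per plate between neutral and stimulator controls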;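 further: PAF is a Pseudomonas aeruginosa culture filtrate used as stimulus; plate controls were PAF-stimulated DMSO wells for no effect and unstimulated DMSO wells for full effect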
# Peg3 prom inh – Peg3 promoter-driven luciferase inhibitors, primary screen, cell-based, HeLa, luciferase luminescence. 360,000 tested, 1.7% active. HeLa PEG-Prom luciferase reporter, overnight. inhibition, % at 20 µM;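 active means inhibition of at least 50% at 20 µM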
# CF NFkB inh conf – inhibitors of PAF-induced NF-kB signaling, retest, confirmation, cell-based, GFP fluorescence, single concentration; shares compounds with CF NFkB inh; KKLEB CF airway cells, overnight; inhibition, % at 5 µM; 1,300 tested, 64% active; AID 602472, 2012; in the data active means inhibition above about 40%;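 further: stimulus PAF is a Pseudomonas aeruginosa filtrate and not platelet activating factor; plate controls were DMSO wells with stimulus for no effect and unstimulated DMSO wells for full effect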
# Mdm2-MdmX confirm – retested Mdm2-MdmX interaction blockers, confirmation, cell-based, luminescence, single concentration, set 2. shares compounds with HIF-2a inh. SaOS-2 split-luciferase Mdm2/MdmX complementation. inhibition, % at 8 µM. 740 tested, 99% active;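 active means mean inhibition of the luminescence signal across two replicates at or above 26 percent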
# Target sequence (O15151 whole entry, looked up): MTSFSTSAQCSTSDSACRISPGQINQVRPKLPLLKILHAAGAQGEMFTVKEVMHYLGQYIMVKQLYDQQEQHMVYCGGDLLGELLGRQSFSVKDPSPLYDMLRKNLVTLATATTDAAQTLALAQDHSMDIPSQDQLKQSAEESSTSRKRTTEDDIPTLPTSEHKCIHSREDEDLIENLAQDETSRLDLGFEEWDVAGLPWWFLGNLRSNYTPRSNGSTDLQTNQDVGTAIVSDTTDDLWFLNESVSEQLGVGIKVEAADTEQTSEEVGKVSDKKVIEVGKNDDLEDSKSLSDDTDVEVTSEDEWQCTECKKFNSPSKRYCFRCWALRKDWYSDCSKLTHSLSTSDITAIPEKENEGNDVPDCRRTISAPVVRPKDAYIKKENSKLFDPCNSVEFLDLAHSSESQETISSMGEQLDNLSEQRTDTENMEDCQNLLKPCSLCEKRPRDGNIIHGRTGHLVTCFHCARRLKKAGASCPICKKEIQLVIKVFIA
# Target sequence (Q00987 whole entry, looked up): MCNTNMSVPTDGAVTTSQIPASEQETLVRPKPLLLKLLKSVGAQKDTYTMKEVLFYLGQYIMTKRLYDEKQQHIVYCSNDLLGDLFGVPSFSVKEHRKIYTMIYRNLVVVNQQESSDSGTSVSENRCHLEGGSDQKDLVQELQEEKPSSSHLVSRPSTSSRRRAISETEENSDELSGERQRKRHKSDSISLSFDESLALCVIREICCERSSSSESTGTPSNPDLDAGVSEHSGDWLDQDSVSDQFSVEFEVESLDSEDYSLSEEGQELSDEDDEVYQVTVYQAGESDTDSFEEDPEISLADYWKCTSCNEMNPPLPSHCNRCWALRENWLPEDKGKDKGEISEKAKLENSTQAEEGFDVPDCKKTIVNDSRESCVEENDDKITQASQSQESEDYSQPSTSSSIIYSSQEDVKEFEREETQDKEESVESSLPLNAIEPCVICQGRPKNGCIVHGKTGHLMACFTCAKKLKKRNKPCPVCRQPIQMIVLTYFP
# HIF-2a conf – HIF-2a reporter inhibitor retest, confirmation, luminescence, 786-0 RCC cells. HIF-2a luciferase reporter luminescence, overnight. inhibition, % at 18.8 µM. 1,800 tested, 56% active. shares compounds with HIF-2a inh. AID 651580, 2012;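 active means mean inhibition across four replicates of at least 40 percent at the single tested concentration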
# HIF-1a cs – HIF-1a luciferase reporter signal reduction – MiaPaCa-2 cells, single concentration, counter-screen for HIF-2a inhibitor project, confirmation; shares compounds with HIF-2a inh; MiaPaCa-2 HIF-1a luciferase reporter, desferoxamine, overnight; inhibition, % at 18.8 µM; 1,800 tested, 72% active; AID 651589, 2012;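 active means mean inhibition of the reporter signal across four replicates at the single tested dose of 50% or more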
# * hit, by the source's call; / = not tested or not shown.
SMILES,Shn3 3UTR inh,KKLEB tox,HIF-2a inh,TRPM1 prom inh,CF NFkB inh,Peg3 prom inh,CF NFkB inh conf,others
CCOC(=O)CSc1nc2ccccc2c(=O)n1CC1COc2ccccc2O1 (stereo not drawn),12.2,1.6,23.2,-5.6,-8.4,17.8,/,
C[C@H](CO)N1C[C@H](C)[C@@H](CN(C)C(=O)Nc2ccc3c(c2)OCO3)Oc2c(NC(=O)Nc3ccc(C(F)(F)F)cc3)cccc2C1=O,28.4,-17.5,-19.7,9.7,79.6*,60.4*,91.2*,
OCCCNc1ncnc2scc(-c3ccc(Cl)cc3)c12,32.2,-11.0,24.4,2.1,62.8*,22.6,80.8*,
CCOc1ccc(NS(=O)(=O)c2cc(C(=O)N(CC)CC(=O)NCc3cccs3)ccc2C)cc1,-10.0,2.3,25.5,0.8,12.0,15.3,/,
O=C(/C=C/c1cccs1)Nc1cccc(NC(=O)/C=C/c2cccs2)n1,12.0,-22.0,-227.0,-5.7,58.1*,26.6,63.7*,
Cc1ccc(NC(N)=S)cc1C,-10.4,-3.3,3.8,8.1,-9.2,2.6,/,
C[n+]1cccc(C(=O)NNC(=O)C23CC4CC(CC(C4)C2)C3)c1,-21.4,9.5,20.5,-1.5,11.2,11.3,/,
CCn1c2ccccc2c2cc([N+](=O)[O-])ccc21,10.6,11.1,12.5,8.5,1.9,2.4,/,
Oc1ccc(C[C@H]2CN([C@@H](Cc3ccccc3)CN3CCC[C@@H]3CN3C(=S)NC[C@@H]3Cc3ccccc3)C(=S)N2CC2CCCCC2)cc1,-5.0,-10.2,0.1,/,23.8,-0.6,/,
Cc1ccc(S(=O)(=O)Nc2ccc3cc([N+](=O)[O-])ccc3c2[N+](=O)[O-])cc1,12.0,-24.1,-25.9,20.6,50.2*,47.7,74.6*,
Cc1ccc(N(C)C(=O)c2cc(S(=O)(=O)N3CCCCC3)c[nH]2)cc1,3.3,0.7,10.4,-16.0,50.3*,14.5,56.4*,
COC(=O)c1ccc(-c2ccc(OC)c([C@H]3[C@H]4C=CC[C@@H](C)[C@@H]4C(=O)N3Cc3ccccc3)c2)cc1,3.4,-12.3,23.6,-23.5,66.4*,29.2,52.7*,
CN(C)CCCN(C(=O)CCc1ccccc1)c1nc2ccc(F)cc2s1,6.1,5.4,-3.0,-0.4,2.7,-2.2,/,
Cc1c(C(=O)OCC2CCCO2)[nH]c2c1C(=O)CC(c1ccco1)C2 (stereo not drawn),6.7,0.9,-19.6,19.6,5.2,-4.4,/,
CCN(CC)CCNC(=O)c1ccc(NC(=O)C2CCN(c3ncnc4sc(C)c(C)c34)CC2)cc1,-7.8,-17.8,28.3,-30.7,54.6*,79.6*,56.0*,
O=c1c(O)c(-c2ccccc2)oc2cc(O)cc(O)c12,-54.9,6.4,-97.2,-47.1,59.6*,-203.5,62.0*,
CCC(CC)C(C(=O)NCc1ccccc1)N1CCN(CCN2CCOCC2)CC1 (stereo not drawn),/,/,1.6,/,/,/,/,
Cc1nnnn1/C(=C\c1ccccc1)C(=O)OCC(=O)Nc1cccc(S(=O)(=O)N(C)C)c1,-1.5,-15.8,42.1*,45.9,62.7*,105.9*,-51.2,HIF-2a conf=78.7*;HIF-1a cs=21.9
Cc1nn(-c2ccccc2)c(N2CCCC2)c1/C=N/NC(=O)c1cc(-c2cccs2)nc2ccccc12,21.8,-13.5,20.9,4.6,22.4,36.4,/,
Cc1nn(-c2ccccc2)c(Cl)c1C(=O)N1CCN(c2ncnc3c2cnn3-c2ccccc2)CC1,70.4,-16.6,11.6,51.1,62.6*,113.8*,72.5*,Mdm2-MdmX confirm=99.7*
NC(=O)c1ccccc1NC(=O)c1ccccc1Cl,4.2,8.2,-51.3,2.8,-8.5,-12.2,/,
Cc1ccc(N=Cc2cc3c(cc2O)OC(N)=C(C#N)C3c2ccccc2)cc1 (stereo not drawn),32.4,17.6,35.0,41.6,54.2*,-8.0,74.3*,
O=C(Nc1ccc(N2CCCC2)c(Cl)c1)c1ccc([N+](=O)[O-])o1,63.5,-46.3,83.9*,72.7*,70.2*,110.2*,-25.6,HIF-2a conf=50.2*;HIF-1a cs=106.8*
COc1cc(/C=C/C(=O)c2ccc(O)cc2)ccc1OCC#N,32.2,-17.1,51.3*,22.4,65.2*,97.2*,-4.7,HIF-2a conf=-13.3;HIF-1a cs=100.2*
Nc1ncnc(NC2CCS(=O)(=O)C2)c1[N+](=O)[O-] (stereo not drawn),-2.1,-5.8,10.9,12.0,52.0*,-24.6,35.1,
SMILES,Shn3 3UTR inh,KKLEB tox,HIF-2a inh,TRPM1 prom inh,CF NFkB inh,Peg3 prom inh,CF NFkB inh conf,others
CCc1ccc(Nc2n[n+](-c3ccccc3)c(-c3c(Cl)cccc3Cl)s2)cc1,91.8*,-41.5,-57.2,55.9,52.0*,96.5*,87.6*,Mdm2-MdmX confirm=101.0*
Cc1ccc(Cl)cc1-c1cc(C(=O)NCc2cc(C(F)(F)F)cc(C(F)(F)F)c2)[nH]n1,-9.4,-31.1,-29.4,/,58.6*,39.7,62.9*,
CC(=O)Nc1cccc(-c2ccnc3c2CC(C)(C(=O)NCc2ccc(F)c(F)c2)O3)c1 (stereo not drawn),6.3,-7.5,25.5,/,32.1,11.4,/,
CC(C)(C)OC(=O)NN1CC(=O)N2[C@@H](Cc3c([nH]c4ccccc34)C2(C)C)C1=O,-11.8,14.2,3.0,-6.0,19.2,21.0,/,
CCCCNc1c(-c2ccc(SC3CCCCC3)c(OC)c2)nc2ccc(C)cn12,71.9,-10.5,-24.6,-1.5,17.2,24.2,/,
CC(=O)NC(CC(C)C)C(=O)NC(Cc1ccccc1)C(=O)CCl (stereo not drawn),-10.3,-20.6,-9.0,52.4,51.7*,32.4,55.7*,
Cc1cccc(OCC(=O)N/N=C\c2cc3c(cc2[N+](=O)[O-])OCO3)c1C,37.9,5.2,11.6,1.3,-7.0,18.4,/,
COc1cc2c3c(c1OC)C(=O)CC3CCCC2 (stereo not drawn),-2.3,-5.2,-9.3,/,-28.6,2.8,/,
CC(C)N(Cc1ccccc1)C(=O)CN1C(=O)NC(Cc2ccccc2)(c2ccccc2)C1=O (stereo not drawn),2.2,-8.2,20.6,9.1,-6.7,22.0,/,
FC(F)Sc1ccc(NC(=S)NCC2CCCCC2)cc1,-8.2,-39.1,-164.2,-17.4,50.0*,-74.9,61.0*,
